Data published in ChEMBL document CHEMBL3988442, “University of Dundee, Small-Polar-MMV Screening Library” (2021).

target: AMP-activated protein kinase, AMPK (Homo sapiens) (UniProt P54646+O43741+P54619+Q9UGJ0+Q9Y478+Q13131+Q9UGI9); assay: AMP-dependent Kinase enzyme assay. An in vitro enzyme assay that detects ADP turnover that is directly proportional to AMPK activity. This uses naive AMPK that is activated during the assay with MK-8722; format: functional; design: scale not given: direction of the effect not stated beside the values; conditions: 30 µM

SMILES | Percent Effect
O=C(NC1CCN(C2CC2)CC1)c1cn(-c2ccc(Cl)cc2)nn1 | 0.108%
CSc1nccc(N2CCC3(CCCN(Cc4cccc(C)c4)C3)C2)n1 (centres undefined) | 5.62%
CCOC(=O)C1(O)CCN(C(=O)Nc2ccc(CC)cc2)CC1 | 0.524%
O=C(c1ccncc1)N1CCCC(C2=Nc3ccccc3S(=O)(=O)N2)C1 (centres undefined) | 8.81%
CNC(=O)NC(=O)CN1CCc2c(Br)ccc(F)c2C1 | 5.32%
COc1cc(F)c(NCc2nc3ccccc3n2C)cc1OC | -46.6%
c1ccc(C2Cn3ccnc3CN2Cc2ncc[nH]2)cc1 (centres undefined) | 11.3%
FC(F)(F)Oc1cccc(CNCc2ccc(-n3cncn3)nc2)c1 | 12.8%
Cn1cccc1CNCC1CCCn2cc(C(C)(C)C)nc21 (centres undefined) | -0.856%
COc1ccc(CN(C)[C@@H]2COC[C@H]2c2ccc(F)cc2)c(OC)c1 | 10.5%
Cn1cc(NC(=O)N2CCCC2c2ccccn2)ccc1=O (centres undefined) | 40.9%
CCC(=O)N1CCOC(c2cc(Nc3nncs3)cc(C)n2)C1 (centres undefined) | 23%
CC(C)(C)NC(=O)C1CCCCN1Cc1nccn1CC(F)(F)F (centres undefined) | -2.34%
O=C(O)c1ccn(-c2ccccc2NC(=O)c2ccccc2Cl)n1 | 5.51%
O=C(NCc1nncn1C1CC1)c1ccccc1OCC1CC1 | 1.41%
O=C(Cc1c(F)cccc1Cl)NC1CCCCNC1=O (centres undefined) | 7.73%
CN1CCCCC1(C)C(=O)N1CCC(c2ccccn2)CC1 (centres undefined) | -3.58%
Cc1cc(N2CCC(O)(C(=O)O)CC2)nc2ccccc12 | 3.47%
O=C(CN1CC(c2nc(C3CC3)no2)C1)NCc1ccc(F)cc1 | 3.03%
O=C(Cc1c[nH]c(=O)[nH]c1=O)N1CCCCC1CCc1cccc(O)c1 (centres undefined) | 1.27%

SMILES | Percent Effect
CCN1CC2(CCC1=O)CCN(Cc1cccc(OC(F)F)c1)CC2 | -0.304%
COc1ccccc1CN(Cc1nc(C)no1)C1CC1 | 6.47%
CCC(Nc1ccc(CCN2CCOCC2)cc1)C(N)=O (centres undefined) | -3.46%
Cc1nc(CNC(=O)Nc2c(C)n[nH]c2C)cs1 | -7.09%
COc1ccc(Cl)cc1C(=O)NCc1cnn(C)c1C | 7.53%
O=C(Cc1cccnc1)N1CCCC(c2cc(C(F)(F)F)[nH]n2)C1 (centres undefined) | 2.17%
O=C(CC1CCCC1)NCCNCc1cccc2c1OCCO2 | -3.45%
CCn1ncnc1C1CC(=O)NCc2nc(N)sc21 (centres undefined) | -18.1%
CC(=O)Nn1ccc2c(nnc3c(-c4ccccc4)cnn32)c1=O | 12.7%
CC(CCc1ncnn1Cc1cccc(Cl)c1)N1CCCC1 (centres undefined) | 7.16%
Cc1cc(N2CCCC(N(C)C)C2)n2nc(C)cc2n1 (centres undefined) | -1.24%
CC(c1ncc(-c2ccccc2)o1)N1CCN(C(=O)N(C)C)CC1 (centres undefined) | -7.85%
COC(=O)C(NC(=O)c1cc(F)cc(F)c1)c1cccnc1 (centres undefined) | 2.18%
CC(=O)N[C@H]1CCO[C@@H](c2cccc(NC(=O)C(C)(C)C)c2)C1 | 7.76%
Cc1cc(C(=O)NCCC2CCN(C)CC2)ccc1N(C)S(C)(=O)=O | 6.31%
COC(=O)NCC(=O)N1CCC(c2cc3ccccc3[nH]2)CC1 | 6.03%
O=C(NCCNCc1cccc2c1OCCCO2)C1CCCC1 | -0.551%
COCCN(C)C[C@@H]1CN(c2cc(C)nc3ccccc23)C[C@@H]1CO | -6.62%
CC(C)c1cc(C2CCN(C(=O)Cn3cnnn3)CC2)[nH]n1 | 12.8%
